Fam108B inh: Fam108B inhibition, counter-screen for RBBP9 inhibitors; recombinant Fam108B, FP-Rh probe fluorescence polarization; inhibition, % at 9.51 µM; 0.33% of 300,000 active; AID 1947;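 active = inhibition above the screen mean inhibition plus 3 SD, computed separately per campaign, cut at about 18% in these data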;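 also: inhibitors lower polarization as less probe binds the enzyme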
PME-1 primary: blocks human protein phosphatase methylesterase 1; Q9Y570; recombinant PME-1, FP-Rh probe fluorescence polarization; inhibition, % at 5.9 µM; 0.53% of 320,000 active;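 active = inhibition above the campaign mean of all compounds plus 3 SD, cut at about 26% in these data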;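 also: competitive labeling of PME-1 active site by serine hydrolase directed probe; 0% = PME-1 with DMSO and 100% = wells lacking PME-1 enzyme; inhibitors block probe labeling so polarization falls and inhibition rises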
LYPLA1 inh: counter-screen for PME1 inhibitors: inhibitors of human LYPLA1; AID 2174; recombinant LYPLA1, FP-Rh probe fluorescence polarization; O75608; inhibition, % at 5.9 µM; 0.16% of 320,000 active;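 active = inhibition above the mean of all tested compounds plus 3 SD, set per campaign, cut at about 14% in these data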;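 also: inhibitors block serine hydrolase probe labeling of LYPLA1 so polarization falls; 0% = enzyme with DMSO and 100% = wells lacking LYPLA1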
LYPLA2 inh: LYPLA2 (human) inhibition in PME1 counter-screen; recombinant LYPLA2, FP-Rh probe fluorescence polarization; inhibition, % at 5.9 µM; 0.38% of 320,000 active; AID 2177;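 active = inhibition above the screen-wide mean plus 3 SD, limit set per campaign, cut at about 26% in these data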;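 also: 0% = LYPLA2 with DMSO and 100% = wells lacking LYPLA2 enzyme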
Target sequence (O95372 whole entry, looked up): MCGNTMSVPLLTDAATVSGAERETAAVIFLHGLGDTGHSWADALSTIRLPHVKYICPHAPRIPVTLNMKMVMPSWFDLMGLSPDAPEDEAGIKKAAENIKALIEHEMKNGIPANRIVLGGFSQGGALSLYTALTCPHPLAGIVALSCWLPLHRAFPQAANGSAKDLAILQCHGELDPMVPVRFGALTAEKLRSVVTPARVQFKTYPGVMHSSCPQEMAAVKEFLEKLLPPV
PAD4 inh: PAD4 (human) enzyme inhibition | inhibition, % at 6.36 µM | recombinant PAD4, RCA probe fluorescence polarization | 0.41% of 330,000 active;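 active = percent inhibition above a cutoff equal to the mean of all tested compounds plus 3 SD, cut at about 15% in these data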;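 also: 0% = PAD4 with RCA probe and DMSO and 100% = probe without PAD4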
GSTO1 inh: blocks human GSTO1 in RBBP9 counter-screen. P78417. recombinant GSTO1, activity-based probe fluorescence polarization. inhibition, % at 5.96 µM. 1.1% of 300,000 active. AID 1974;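 active = inhibition above the campaign mean inhibition plus 3 SD, cut at about 35% in these data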;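 also: 0% = GSTO1-1 with DMSO and 100% = wells lacking GSTO1-1 enzyme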
Target sequence (P78417 whole entry, looked up): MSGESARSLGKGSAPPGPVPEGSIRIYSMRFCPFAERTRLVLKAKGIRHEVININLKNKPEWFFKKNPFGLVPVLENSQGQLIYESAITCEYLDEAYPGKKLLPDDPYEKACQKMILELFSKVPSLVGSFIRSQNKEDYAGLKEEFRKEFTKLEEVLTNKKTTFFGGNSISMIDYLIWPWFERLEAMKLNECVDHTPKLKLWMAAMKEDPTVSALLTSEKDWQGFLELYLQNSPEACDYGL
GSTO1 inh conf: confirmation of human GSTO1 inhibitors | AID 2176 | 54% of 2,400 active | recombinant GSTO1, probe fluorescence polarization | shares compounds with GSTO1 inh | inhibition, % at 5.96 µM;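 active = inhibition above the primary screen's cutoff, its mean inhibition plus 3 SD, cut at about 35% in these data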;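 also: loss of polarization as inhibitors block binding of rhodamine sulfonate ester activity probe; 0% = GSTO1 with DMSO and 100% = wells lacking GSTO1 enzyme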
The depositor's hits bear a star; . = no result given. Most compounds without a hit are left out; they make up all but 1.8% or so of the library.

SMILES	Fam108B inh	PME-1 primary	LYPLA1 inh	LYPLA2 inh	PAD4 inh	GSTO1 inh	GSTO1 inh conf
Cc1ccc(NC(=O)CC(N)=S)cc1	-3.3	-8.1	-2.4	-2.0	4.8	56.1*	26.9
Cc1ccc(SCC(=O)OCC(=O)N(CCC#N)c2ccccc2)cc1C	-0.8	-1.7	-1.8	1.3	1.8	6.4	.
CCCCCc1nnc(NC(=O)CN2C(=O)C3CCCCC3C2=O)s1 (centres undefined)	2.7	1.7	0.7	6.8	-2.2	2.4	.
CN1CCN(c2nc3ccccc3nc2C(C#N)S(=O)(=O)c2ccccc2)CC1 (centres undefined)	1.2	1.4	0.4	3.7	-4.5	-3.0	.
NS(=O)(=O)c1cccc(NC(=O)COC(=O)c2ccccc2SCC(=O)N2CCCC2)c1	.	.	.	.	-1.6	.	.
Cc1cc(Br)c(NC(=O)Cn2c([N+](=O)[O-])cnc2C)cc1C	2.2	-3.6	-3.3	2.9	4.3	4.0	.
O=C(O)c1ccc2cccnc2n1	5.3	-0.7	-3.6	5.8	-6.5	-1.0	.
CC(CCc1ccccc1)NC(=O)COC(=O)c1cc(NS(=O)(=O)c2ccc(Cl)c([N+](=O)[O-])c2)ccc1O (centres undefined)	-0.3	19.0	-12.6	-12.7	-4.2	43.0*	48.8*
O=C1NN(c2ccccc2)C(=O)/C1=C/c1coc2ccccc2c1=O	2.7	6.6	-5.3	1.7	-1.9	25.2	.
CN(C)c1ccc(NS(=O)(=O)c2ccc(-c3csnn3)cc2)cc1	0.8	11.2	2.5	-0.3	4.5	39.1*	30.3
Oc1ccc(/C=N/N(c2ccccc2)c2ccccc2)cc1O	-1.8	-5.1	-4.2	-4.6	0.3	8.5	.
COc1ccc(C(=O)O)cc1S(=O)(=O)Nc1ccc(N2CCCCC2)cc1	.	.	.	.	-4.7	.	.
O=C1NN(c2ccccc2)C(=O)/C1=C/c1cccs1	2.4	1.7	-1.1	-3.5	-1.2	63.0*	11.5
Cc1ccc(S(=O)(=O)N2CCC(C(=O)C3C(=O)CC(C)(C)CC3=O)CC2)cc1	5.6	0.1	-0.5	-6.2	-2.6	-0.9	.
COc1cc(/C=C2/S/C(=N/S(=O)(=O)c3ccccc3)NC2=O)c([N+](=O)[O-])cc1OC	0.8	-0.9	-0.7	-2.3	-14.6	41.1*	31.8
COc1cccc(C(=O)NNC(=O)c2ccc3ccccc3c2O)c1	-1.4	2.6	3.7	9.3	3.6	45.4*	3.7
Clc1ccc(-n2nnnc2CN2CCOCC2)cc1	0.1	-6.7	0.1	1.4	-3.3	1.7	.
CCOc1cc(CNc2ccc(N3CCCC3)cc2)cc(Cl)c1OC	12.0	8.0	0.8	-4.0	-3.4	69.8*	70.4*
Cc1ccc(-c2ccc(/C=N/N=C3/NC(=O)C(CC(=O)O)S3)o2)c([N+](=O)[O-])c1 (centres undefined)	8.8	7.9	-2.3	4.5	12.7	66.9*	11.9
CC(=O)c1cccc(N(C(=O)Cn2nnc3ccccc32)C(C(=O)NC2CCCCC2)c2cn(C)nc2C)c1 (centres undefined)	-2.0	-3.2	1.2	0.6	-2.1	2.1	.
Cn1ccc(NC(=O)Nc2cccc([N+](=O)[O-])c2)n1	6.3	-0.1	0.4	-6.2	-2.4	0.7	.
O=C(CCCn1c(SCC(=O)c2ccc(O)c(O)c2)nc2ccccc2c1=O)NCC1CCCO1 (centres undefined)	-2.8	2.6	0.4	2.2	-4.2	43.7*	9.2
COc1cccc(C(O)C2OC(=O)c3ccccc32)c1OC (centres undefined)	-3.9	1.7	-2.9	-6.3	-1.9	4.6	.
C=CCNC(=S)NNC(=O)c1cc(O)ccc1O	1.1	3.3	0.7	4.2	-2.5	61.9*	6.6
CCCC1NC(=S)N(C2CCCCC2)C1=O (centres undefined)	-1.2	-4.1	2.6	4.8	-0.5	40.2*	2.9
COc1ccccc1CNc1ccc(N2CCCCC2)cc1	5.0	-1.7	-3.0	-2.0	-9.2	50.8*	7.0
Cc1cccc(-n2nc3c(c2NC(=O)C2CC2)CS(=O)(=O)C3)c1C	-0.8	3.2	6.2	11.1	-3.4	3.8	.

Compound activity: PubChem, The Scripps Research Institute Molecular Screening Center
